Several values for one entry are separate records, joined by “and”; a condition that tells them apart may be missing. Equal entries are not always repeated. Activity calls are given as the source filed them. How the source made its calls: active means hit-call score of the fitted dose curve at least 0.9, where 1 is the maximum; inactive means score below 0.9.
read-out: Collagen I, COL1A1 (gene 1277); assay: BSK_MyoF_CollagenI: BioMAP Diversity Plus: MyoF Assay for Collagen I Biomarker Activity (AID 2284238); conditions: primary human lung fibroblasts
Protocol: BSK_MyoF is a cell-based, multiplexed-readout assay that uses lung fibroblasts, […], with measurements taken at 24 hours after chemical dosing in a microplate: 96-well plate.BSK_MyoF_CollagenI is an assay component measured in the BSK_MyoF assay. It measures Collagen I antibody related to regulation of gene expression using ELISA technology.Data from the assay component BSK_MyoF_CollagenI was analyzed at the endpoint, BSK_MyoF_CollagenI, in the positive analysis fitting direction relative to DMSO as the negative control and baseline of activity. Using a type of binding reporter, gain or loss-of-signal activity can be used to understand protein changes. To generalize the intended target to other relatable targets, this assay endpoint is annotated to the 'cell adhesion molecules' intended target family, where the subfamily is 'collagen'.
The levels of cell surface (or secreted, indicated by the prefix "s") biomarker endpoints were measured by ELISA. Overt cytotoxicity to cells in confluent adherent cultures (all systems other than the BT system) was assessed by measuring total protein levels using sulforhodamine B (SRB) staining in parallel cultures at the time of biomarker measurements, indicated as SRB endpoints. For proliferation assays for adherent cell types, individual cell types are cultured at sub-confluence and relative cell numbers quantified by SRB staining at time points optimized for each system (48 h: 3C and CASM3C systems; 72 h: BT and HDF3CGF systems; 96 h: SAg system). SRB was performed by staining cells with 0.1% SRB after fixation with 10% TCA and reading wells at 560 nm.Viability and proliferation of PBMC (T cells) was quantified by Alamar Blue reduction for the SAg and BT systems. For PBMC viability (referred to as PBMC Cytotoxicity within the assay endpoint names), cells were plated (75,000/well in a 96-well plate) and then chemical samples added for 1 h before addition of activators, SEB and TSST-1 (20 ng/mL final concentration each). Cells were incubated for 90 h. Then, Alamar Blue (20 uL/well) (Invitrogen, Cat DAL1100) was added for 6 h, and the plates were read with a fluorescence microplate reader at 546/580 nm (excitation/emission). For PBMC proliferation, cells were plated and activated as above but incubated for only 16 h prior to addition of Alamar Blue. Plates were read after 6 h.

SMILES | outcome | AC50
O=C(C(=O)c1ccccc1)c1ccccc1 | inactive | 
CC(C)CC(=O)CC(C)CC(C)C (stereo not given) | inactive | 
CCCCCCCCCCCCCCCCCC[N+](C)(C)C |  | 1.35 µM (active)
Cc1cc(-n2nc3ccc(Cl)cc3n2)c(O)c(C(C)(C)C)c1 | inactive | 
CN(C)c1ccc(C(c2ccccc2)c2ccc(N(C)C)cc2)cc1 | inactive | 
CCCCCCC(O)CCCCCCCCCCC(=O)OC (stereo not given) | inactive | 
OC(C(F)(F)F)(C(F)(F)F)C(O)(C(F)(F)F)C(F)(F)F |  | 46.2 µM (active) and 45.7 µM (active)
CCCCCCCCCCC1CO1 (stereo not given) |  | 31.8 µM (active)
Oc1cccc2ccccc12 | inactive | 
CCCCCCCCCC/C=C/C1CC(=O)OC1=O (stereo not given) | inactive | 
Sc1nc2ccccc2s1 | inactive | 
CN(C)CCC(c1ccc(Cl)cc1)c1ccccn1 (stereo not given) | inactive | 
COC(=O)/C=C\C(=O)OC | inactive | 
CC[N+](CC)(CC(=O)Nc1c(C)cccc1C)Cc1ccccc1 | inactive | 
Cc1cccnc1 | inactive | 
